# A selection: hits, their analogues and other compounds. The true share with any hit is near 5.4%.
# HSF-1 act = increases HSF-1 driven luciferase reporter signal; NIH3T3-HGL HSF-1 luciferase reporter, MG132, 8 h; 100% = twice DMSO control signal; activation, % at 9 µM; actives 1.7% (n = 300,000); AID 504408;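 active = mean replicate activation of at least 50% with a set share of replicates each reaching 50%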
# DAX1 inh = inhibitors of human orphan nuclear receptor DAX1 (NR0B1); P51843; HEK293 Gal4-DAX1 luciferase reporter, luminescence; inhibition, % at 6.75 µM; actives 0.99% (n = 340,000); AID 504766;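 active = inhibition above the mean over all tested compounds plus 3 SD, cut at about 4.2% in these data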;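 note: inhibition shows as a rise in luminescence from relieved DAX1 repression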
# GAA850 FXN act = frataxin GAA850 promoter activation; HEK293 lucGAA850 FXN promoter luciferase reporter, 24 h; percent of 10 µM SAHA response; activation, % at 6 µM; actives 0.56% (n = 360,000); AID 540364;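 active = activation above the average of all compounds screened plus 3 SD, cutoff fixed separately per campaign, cut at about 7.5% in these data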
# AHR activator = human AHR activation; P35869; AHR-responsive luciferase reporter cells, luminescence; activation, % at 5 µM; actives 2.5% (n = 320,000); AID 2796; in the data active = activation above about 47%
# Target sequence (P35869 whole entry, looked up): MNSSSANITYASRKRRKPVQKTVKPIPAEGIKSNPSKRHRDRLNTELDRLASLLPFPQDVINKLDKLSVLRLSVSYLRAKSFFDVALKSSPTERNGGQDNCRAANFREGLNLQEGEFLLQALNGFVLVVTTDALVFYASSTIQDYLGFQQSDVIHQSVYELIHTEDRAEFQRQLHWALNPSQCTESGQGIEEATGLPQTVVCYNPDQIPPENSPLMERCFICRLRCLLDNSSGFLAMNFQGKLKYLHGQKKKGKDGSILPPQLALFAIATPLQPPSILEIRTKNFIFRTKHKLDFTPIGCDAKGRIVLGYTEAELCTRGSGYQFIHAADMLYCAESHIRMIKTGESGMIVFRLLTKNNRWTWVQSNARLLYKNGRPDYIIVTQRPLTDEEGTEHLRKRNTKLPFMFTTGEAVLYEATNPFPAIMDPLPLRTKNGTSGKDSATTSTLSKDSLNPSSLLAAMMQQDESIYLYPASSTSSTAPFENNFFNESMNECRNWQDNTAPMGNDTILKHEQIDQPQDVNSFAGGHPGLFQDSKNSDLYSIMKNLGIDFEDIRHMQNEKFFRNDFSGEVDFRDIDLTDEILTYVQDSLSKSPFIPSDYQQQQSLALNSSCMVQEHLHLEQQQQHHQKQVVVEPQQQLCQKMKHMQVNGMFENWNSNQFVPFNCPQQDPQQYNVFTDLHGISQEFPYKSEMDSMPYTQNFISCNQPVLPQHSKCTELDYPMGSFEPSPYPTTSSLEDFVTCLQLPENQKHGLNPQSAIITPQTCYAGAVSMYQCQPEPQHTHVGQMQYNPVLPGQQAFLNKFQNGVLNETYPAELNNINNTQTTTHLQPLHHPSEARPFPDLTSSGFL
# HSF1 inhib = HSF1 inhibition; NIH3T3-HGL HSE-luciferase, MG132-induced, luminescence 8 h; active compounds read low; activity change, negative = inhibition, % at 7.5 µM (by protocol); actives 0.77% (n = 300,000);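 active = more than half of replicate wells show activity change below -50%, luminescence cut by over half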;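 note: luciferase reports HSF-1 transcriptional activity via heat shock element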
# Hits are given with their value; - = inactive; . = not tested or not shown.
SMILES,HSF-1 act,DAX1 inh,GAA850 FXN act,AHR activator,HSF1 inhib
Cc1ccc(C23OCCN2CCn2nc4ccccc4c23)cc1 (centres undefined),.,-,-,-,.
CCNC(=O)CSc1nnc(-c2cc(-c3ccc(Cl)cc3)nc3ccccc23)o1,-,-,-,50,-
COc1ccc2[nH]c(=O)c(CN(Cc3ccco3)Cc3nnnn3Cc3ccccc3)cc2c1,-,-,-,-,-
COc1ccc(NC(=O)C2(C)CCN2Cc2cccc(OC)c2OC)cc1OC (centres undefined),.,.,-,.,.
COc1ccc(C(=O)NC(C)c2ccc(-n3ccnc3)cc2)c(OC)c1 (centres undefined),-,-,-,54.1,-
O=C(Nc1cccc(S(=O)(=O)NC2=NCCC2)c1)c1ccc(=O)[nH]c1,.,-,-,-,.
CCc1c(C2(O)CCCCC2)[nH]c2ncccc12,.,-,-,-,.
CCN(CC)CCNC(=O)c1ccc(NC(=O)Nc2cccc3ccccc23)cc1,-,-,-,-,-
N#CCCN1CCN(C(=S)c2ccc(-c3ccc(Cl)cc3)o2)CC1,-,-,-,-,-
C=CCn1c(SCC(=O)N2CCN(C(=O)OCC)CC2)nc2c([nH]c3ccccc32)c1=O,.,-,-,.,.
COc1cc2c(=O)n(CCC(=O)NCC3CCCO3)c(=O)n(CC(=O)c3ccc(Cl)cc3)c2cc1OC (centres undefined),-,5.3,-,-,-
CN(CC(=O)NC(=O)NCc1ccccc1)CC(=O)Nc1ccc(Cl)c(Cl)c1,.,-,-,-,.
Cc1cc(Cl)ccc1C(=O)C1CCCN(C(=O)c2cscn2)C1 (centres undefined),-,-,-,-,-
COc1ccccc1/C=C/C(=O)NCC(=O)N/N=C/c1cc(Br)ccc1OC,59,-,-,-,-
COc1cc(OC)cc(C(=O)NC(C)CNc2ccc(Cl)cc2[N+](=O)[O-])c1 (centres undefined),-,-,-,-,-
CCOc1ccc(C(=O)COC(=O)Cn2[nH]c(=O)c3ccccc3c2=O)cc1,.,-,-,.,.
COc1ccc(N/N=C(\C=N\O)C(=O)c2ccc(OC)cc2)cc1,-,-,-,47.5,-
CC1=C(C(=O)N2CCOCC2)CC(CC(=O)NCC2CCCCC2)C(=O)N1CCC1=CCCCC1 (centres undefined),.,-,-,.,.
CC(=O)NS(=O)(=O)c1cccnc1Nc1cccc(Cl)c1,-,-,-,-,-
Cc1ccc(Nc2nnc(-c3ccccc3N)o2)cc1C,-,6.5,-,-,-
COc1cc(NC(=O)c2cc3ccccc3cc2OC)ccc1NC(=O)c1cccs1,-,-,-,-,-58
Nc1ccc(N=Nc2ccccc2)c2ccccc12,-,-,-,55,-
COc1ccccc1NC(=O)c1cc(Br)ccc1Cl,-,-,-,65,-
CS(=O)(=O)Nc1cccc(NC(=O)C2Cc3c(-c4cccc(F)c4)ccnc3O2)c1 (centres undefined),.,.,-,.,.
Cc1cc(NC(=O)Nc2cccc(C)c2C)no1,-,-,-,52,-
SMILES,HSF-1 act,DAX1 inh,GAA850 FXN act,AHR activator,HSF1 inhib
CCOC(=O)N1CCN(S(=O)(=O)c2cc(OCC)ccc2OCC)CC1,-,-,-,-,-
O=[N+]([O-])c1ccc2[nH]c(O)c(N=NC(=S)Nc3cccnc3)c2c1,-,-,-,62,-
CN1CCN(S(=O)(=O)c2ccc(N3CCc4ccccc4C3)nc2)CC1,-,-,-,-,-
O=C(COC(=O)c1cccs1)c1ccc2c(c1)OCCO2,-,-,-,-,-52.2
CN(CC1CCOCC1)C(=O)CC1C(=O)NCCN1Cc1cccc(C(F)(F)F)c1 (centres undefined),-,-,-,.,-
COc1cc(/C=C/C(=O)N2CCN(C(=O)/C=C/c3cc(OC)c(OC)c(OC)c3)CC2)cc(OC)c1OC,-,-,-,-,-
Cc1ccc(O)c(C(=O)c2cnc3c(c2)CN(C)C(=O)N3)c1,73,-,-,-,-
COc1ccc(C)cc1NC(=O)C/C(C)=N/NC(=O)Cc1cccc2ccccc12,109,-,-,-,-
O=C(C#Cc1ccccc1)c1ccc([N+](=O)[O-])cc1,60.6,-,12.9,.,-
COCCOCCn1c(CCCO)nc2ccccc21,-,-,-,-,-
CC(/C=C/c1ccc2c(c1)OCO2)=N/NC(=O)c1ccncc1,-,-,-,-,-71
CCOCCn1c(C)c(C(=O)OCC)c2cc(O)c3ccccc3c21,.,-,-,-,.
O=C(Nc1ccc(Cl)cc1)OCc1ccccn1,57,-,-,-,-
